# Source: the supplement of paper PMC8728848
# Only a selection was taken, and the strongest signals are over-represented in it overall.
# B1: PkBDPgamma (Plasmodium knowlesi) (protein)
# chain: SAINQIFLQNNVMDKCNDKRKRGERDWDCPTEKDVCIPDRRYQLCMMEITNLVDTDTHFHSDIIFRKSYSRRRLIYDVGGRGDLLLKKYNNVYSEDLCKDIKWSLQDFGDIIMGTDMEGIGYSLVVQNNLRSIFGTGTSAELDRKKWWNDHKKDIWKAMILSVKEKNRYSAWNCKEDVQIKVEPQIYRWIREWGRDYMSEFREQRRKLNEKCEDKLYYSTMLICTLPPCNNACKSYDEWITGKKKQWDVLSTKFSSVKKAQKIETENIARAYDILKQELNGFNEVTFENEINKRDKLYNYFCVCIVQEARKNTQENVKNVGSGVESKAPSSNPINEAVKSSSGEGKVQEDSAHRSVNEGEGKSSTNEADPGSQPGAAASGGGSGGGTGGGVDLAPQMLRELQETNAALQDVRELLRQQVKEITFLKNTVMECDACGGPLDRNLPPLAPLGPTGGWSHPQFEK
# What was measured:
# Test in all cases: glycan array binding signal (z-score within array); higher = stronger binding
# Details in all cases: glycan notation: IUPAC condensed, linker removed
# [1] = biological target: Fuc(a1-2)Gal(b1-3)GlcNAc(b1-3)GalNAc
# Method in brief: (§1)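 Glycan array binding is given as a within-array Z-score, which can be read as non-binding when negative. The arrays, 3228 of them, came from the Consortium for Functional Glycomics database and were retained only where the protein sequence was available. Z-scores were averaged across arrays of the same protein sequence at different concentrations or buffers and across linkers.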
# Fuc(a1-2)Gal(b1-4)Glc = biological target: Fuc(a1-2)Gal(b1-4)Glc
# Method in brief: as §1
# [2] = biological target: Fuc(a1-2)Gal(b1-4)GlcNAc(b1-2)[Fuc(a1-2)Gal(b1-4)GlcNAc(b1-4)]Man(a1-3)[Fuc(a1-2)Gal(b1-4)GlcNAc(b1-2)Man(a1-6)]Man(b1-4)GlcNAc(b1-4)GlcNAc
# Method in brief: as §1
# [3] = biological target: Fuc(a1-2)Gal(b1-4)GlcNAc(b1-3)GalNAc
# Method in brief: as §1
# [4] = biological target: Fuc(a1-2)Gal(b1-4)GlcNAc(b1-3)[Fuc(a1-3)[Gal(b1-4)]GlcNAc(b1-6)]Gal(b1-4)Glc
# Method in brief: as §1
# [5] = biological target: Fuc(a1-2)Gal(b1-4)[Fuc(a1-3)]GlcNAc(b1-2)[Fuc(a1-2)Gal(b1-4)[Fuc(a1-3)]GlcNAc(b1-4)]Man(a1-3)[Fuc(a1-2)Gal(b1-4)[Fuc(a1-3)]GlcNAc(b1-2)Man(a1-6)]Man(b1-4)GlcNAc(b1-4)GlcNAc
# Method in brief: as §1
# [6] = biological target: Fuc(a1-2)[Gal(a1-3)]Gal(b1-4)GlcNAc(b1-2)Man(a1-3)[Fuc(a1-2)[Gal(a1-3)]Gal(b1-4)GlcNAc(b1-2)Man(a1-6)]Man(b1-4)GlcNAc(b1-4)GlcNAc
# Method in brief: as §1
# [7] = biological target: Fuc(a1-2)[GalNAc(a1-3)]Gal(b1-3)GlcNAc
# Method in brief: as §1
# [8] = biological target: Fuc(a1-2)[GalNAc(a1-3)]Gal(b1-3)GlcNAc(b1-6)GalNAc
# Method in brief: as §1
# [9] = biological target: Fuc(a1-2)[GalNAc(a1-3)]Gal(b1-4)GlcNAc(b1-2)Man(a1-3)[Fuc(a1-2)[GalNAc(a1-3)]Gal(b1-4)GlcNAc(b1-2)Man(a1-6)]Man(b1-4)GlcNAc(b1-4)GlcNAc
# Method in brief: as §1
# [10] = biological target: Fuc(a1-2)[GalNAc(a1-3)]Gal(b1-4)GlcNAc(b1-6)GalNAc
# Method in brief: as §1
# [11] = biological target: Fuc(a1-3)[Gal(b1-4)]GlcNAc(b1-3)GalNAc
# Method in brief: as §1
# Fuc(a1-4)GlcNAc = biological target: Fuc(a1-4)GlcNAc
# Method in brief: as §1
# Gal(a1-3)Gal(b1-4)GlcNAc = biological target: Gal(a1-3)Gal(b1-4)GlcNAc
# Method in brief: as §1
# Gal(b1-2)Gal = biological target: Gal(b1-2)Gal
# Method in brief: as §1
# Gal(b1-3)Gal = biological target: Gal(b1-3)Gal
# Method in brief: as §1
# [12] = biological target: Gal(b1-3)GalNAc(b1-4)Gal(b1-4)Glc
# Method in brief: as §1
# [13] = biological target: Gal(b1-3)GlcNAc(a1-6)Gal(b1-4)GlcNAc
# Method in brief: as §1
# [14] = biological target: Gal(b1-3)GlcNAc(b1-3)Gal(b1-3)GlcNAc
# Method in brief: as §1
# [15] = biological target: Gal(b1-3)GlcNAc(b1-3)Gal(b1-4)[Fuc(a1-3)]GlcNAc(b1-6)[Gal(b1-3)GlcNAc(b1-3)]Gal(b1-4)Glc
# Method in brief: as §1
# [16] = biological target: Gal(b1-3)[Fuc(a1-4)]GlcNAc(b1-6)GalNAc
# Method in brief: as §1
# [17] = biological target: Gal(b1-4)GlcNAc(b1-3)Gal(b1-4)GlcNAc(b1-2)[Gal(b1-4)GlcNAc(b1-3)Gal(b1-4)GlcNAc(b1-6)]Man(a1-6)[Gal(b1-4)GlcNAc(b1-3)Gal(b1-4)GlcNAc(b1-2)Man(a1-3)]Man(b1-4)GlcNAc(b1-4)GlcNAc
# Method in brief: as §1
# [18] = biological target: Gal(b1-4)GlcNAc(b1-3)Gal(b1-4)GlcNAc(b1-3)Gal(b1-4)GlcNAc(b1-2)Man(a1-3)[Gal(b1-4)GlcNAc(b1-3)Gal(b1-4)GlcNAc(b1-3)Gal(b1-4)GlcNAc(b1-2)Man(a1-6)]Man(b1-4)GlcNAc(b1-4)GlcNAc
# Method in brief: as §1
# [19] = biological target: Gal(b1-4)GlcNAc(b1-3)Gal(b1-4)GlcNAc(b1-3)Gal(b1-4)GlcNAc(b1-3)Gal(b1-4)GlcNAc(b1-3)Gal(b1-4)GlcNAc(b1-2)Man(a1-3)[Gal(b1-4)GlcNAc(b1-3)Gal(b1-4)GlcNAc(b1-3)Gal(b1-4)GlcNAc(b1-3)Gal(b1-4)GlcNAc(b1-3)Gal(b1-4)GlcNAc(b1-2)Man(a1-6)]Man(b1-4)GlcNAc(b1-4)GlcNAc
# Method in brief: as §1
# [20] = biological target: Gal(b1-4)GlcNAc(b1-3)Gal(b1-4)GlcNAc(b1-3)Gal(b1-4)GlcNAc(b1-3)Gal(b1-4)GlcNAc(b1-3)Gal(b1-4)GlcNAc(b1-2)[Gal(b1-4)GlcNAc(b1-3)Gal(b1-4)GlcNAc(b1-3)Gal(b1-4)GlcNAc(b1-3)Gal(b1-4)GlcNAc(b1-3)Gal(b1-4)GlcNAc(b1-6)]Man(a1-6)[Gal(b1-4)GlcNAc(b1-3)Gal(b1-4)GlcNAc(b1-3)Gal(b1-4)GlcNAc(b1-3)Gal(b1-4)GlcNAc(b1-3)Gal(b1-4)GlcNAc(b1-2)Man(a1-3)]Man(b1-4)GlcNAc(b1-4)[Fuc(a1-6)]GlcNAc
# Method in brief: as §1
# [21] = biological target: Gal3S(b1-4)[Fuc(a1-3)]GlcNAc
# Method in brief: as §1
# Gal3S6S(b1-4)GlcNAc6S = biological target: Gal3S6S(b1-4)GlcNAc6S
# Method in brief: as §1
# GalNAc(a1-3)Gal = biological target: GalNAc(a1-3)Gal
# Method in brief: as §1
binder,measurement,setting,value
B1,glycan array binding signal (z-score),[1],0.928
same,glycan array binding signal (z-score),Fuc(a1-2)Gal(b1-4)Glc,-0.028
same,glycan array binding signal (z-score),[2],-0.391
same,glycan array binding signal (z-score),[3],1.14
same,glycan array binding signal (z-score),[4],-0.305
same,glycan array binding signal (z-score),[5],0.541
same,glycan array binding signal (z-score),[6],0.37
same,glycan array binding signal (z-score),[7],0.388
same,glycan array binding signal (z-score),[8],-0.403
same,glycan array binding signal (z-score),[9],0.106
same,glycan array binding signal (z-score),[10],-0.264
same,glycan array binding signal (z-score),[11],0.185
same,glycan array binding signal (z-score),Fuc(a1-4)GlcNAc,-0.191
same,glycan array binding signal (z-score),Gal(a1-3)Gal(b1-4)GlcNAc,-0.331
same,glycan array binding signal (z-score),Gal(b1-2)Gal,-0.181
same,glycan array binding signal (z-score),Gal(b1-3)Gal,0.074
same,glycan array binding signal (z-score),[12],0.593
same,glycan array binding signal (z-score),[13],-0.036
same,glycan array binding signal (z-score),[14],-0.37
same,glycan array binding signal (z-score),[15],-0.308
same,glycan array binding signal (z-score),[16],-0.142
same,glycan array binding signal (z-score),[17],0.897
same,glycan array binding signal (z-score),[18],0.866
same,glycan array binding signal (z-score),[19],1.25
same,glycan array binding signal (z-score),[20],0.939
same,glycan array binding signal (z-score),[21],-0.081
same,glycan array binding signal (z-score),Gal3S6S(b1-4)GlcNAc6S,-0.041
same,glycan array binding signal (z-score),GalNAc(a1-3)Gal,-0.429
